miR122 inh: miR-122 inhibition in Huh7 cells; hit rate 0.3% among 340,000; activation (reporter increase), % at 12.5 µM; AID 602342; Huh7 miR-122 Renilla luciferase sensor, 48 h; neutral wells = 0, positive control = 100;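 active = mean replicate activation score at least 90 and every replicate individually at or above 90; inconclusive = only one of the two criteria met; inactive = neither criterion met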;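 note: higher luciferase means less miR-122 activity so hits act as miR-122 inhibitors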
RAD52 anneal inh: RAD52 (human) annealing inhibition | P43351 | recombinant RAD52 DNA annealing, FRET fluorescence | inhibition, % at 18.7 µM | hit rate 0.46% among 360,000 | AID 651710;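 active = every replicate showing at least 50% inhibition; inconclusive = mean inhibition at least 50% but not in every replicate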
Target sequence (P43351 whole entry, looked up): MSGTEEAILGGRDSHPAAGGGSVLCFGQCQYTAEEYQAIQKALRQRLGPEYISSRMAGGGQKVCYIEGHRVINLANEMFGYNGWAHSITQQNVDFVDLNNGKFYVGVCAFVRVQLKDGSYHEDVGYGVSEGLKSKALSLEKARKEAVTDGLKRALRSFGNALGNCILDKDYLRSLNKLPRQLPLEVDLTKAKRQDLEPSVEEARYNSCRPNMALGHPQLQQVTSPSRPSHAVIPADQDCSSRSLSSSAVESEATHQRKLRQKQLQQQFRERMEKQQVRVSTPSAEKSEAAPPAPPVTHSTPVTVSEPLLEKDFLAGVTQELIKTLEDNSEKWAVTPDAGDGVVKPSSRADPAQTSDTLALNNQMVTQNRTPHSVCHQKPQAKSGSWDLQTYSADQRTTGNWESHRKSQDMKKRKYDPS
CASP6 VEID inh: inhibitors of human caspase-6; P55212; purified caspase-6, Z-VEID-R110 cleavage fluorescence; inhibition, % at 12.5 µM; hit rate 0.53% among 350,000; AID 686996;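 active = mean inhibition across replicates at least about 35%, with every replicate also reaching that limit, limit read from the data; inconclusive = only one of the two criteria met; inactive = neither criterion met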;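 note: 0% = median of neutral control wells and 100% = no fluorescence left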
NSD2 HMT inh: blocks human histone methyltransferase NSD2; inhibition, % at 12.5 µM; hit rate 0.54% among 310,000; NSD2 peptide methylation, AlphaScreen, 120 min; O96028; AID 743445; in the data active = inhibition above about 50%
MLL AF4-AF9 inh: blocks AF4 peptide binding to human AF9; AlphaScreen, biotin-AF4 peptide binding to FLAG-AF9; inhibition, % at 10 µM; hit rate 0.47% among 350,000; AID 651704;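 active = every replicate reaching a set inhibition limit, whatever the replicate mean, cut at about 25% in these data; inconclusive = mean inhibition reaches that limit but some replicates miss it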;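 note: 0% = plate neutral control median and 100% = total signal loss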
* hit, by the source's call; i = inactive; ? = inconclusive; . = no result given; ! = a repeat was not active; [ ] = another dose, or the depositor's remark. An excerpt weighted towards active compounds, which were near 1.5% of everything screened.

SMILES	miR122 inh	RAD52 anneal inh	CASP6 VEID inh	NSD2 HMT inh	MLL AF4-AF9 inh
O=C(Cc1ccncc1)N1CCCCN2[C@@H](CO)[C@@H](c3ccc(C#Cc4ccccc4F)cc3)[C@@H]2C1	5[16.7 µM]	.	.	.	3
CC12CCC(O)CC1CCC1C2CCC2(C)C(C3=CC(=O)OC3)CCC12O (stereo not given)	88	-17	-1	-1	1
C/C=C/c1ccc([C@@H]2[C@@H](CO)N3CCCCN(C(=O)Cc4cccnc4)C[C@@H]23)cc1	1[16.7 µM]	-10	1	.	-7
COc1ccc2c(c1)C(NC(C)=O)CCc1cc(OC)c(OC)c(OC)c1-2 (stereo not given)	75	-13	-1	3	0
Cc1ccc(/C=C2\C(=O)NC(=S)N(c3cccc(F)c3)C2=O)o1	.	-199	48*	.	-6
CNc1ccc2nc3ccccc3[n+](C)c2c1	-3	-130	95*	81*	9
CC1CCC(C(C)C)C(OC(=O)Cn2c(COc3ccccc3)[n+](C)c3ccccc32)C1 (stereo not given)	-1	36	24	.	25*
COC(=O)[C@H]1[C@H](CO)[C@H]2Cn3c(ccc(-c4ccccc4F)c3=O)[C@@H]1N2Cc1ccncc1	0[16.7 µM]	123*	-2	.	-1
Cc1ccc(/C=C2/C(=O)NC(=O)N(Cc3ccc(F)cc3)C2=O)o1	.	-31	4	5	-7
O=C1NC(=O)N(Cc2ccc(F)cc2)C(=O)/C1=C\c1ccoc1	-3	i	47*	10	1
C/C=C/c1ccc(C2[C@@H]3CN(C(=O)C4CC4)C[C@H]2N3)cc1 (stereo not given in full)	.	24	-2	.	-10
COc1ccc(-c2ccc([C@H]3[C@H]4CN(C(=O)Cc5ccncc5)CCCCN4[C@H]3CO)cc2)cc1	-11[16.7 µM]	7	3	.	-1
O=c1cc(C2CCNCC2)[nH][nH]1	156*	.	.	-4	.
CCN(CC)c1ccc(CN2CC=C(c3ccc(F)cc3)CC2)cc1	0	.	.	54*	.
CN1CC[C@@]2(C)c3cc(O)ccc3N(C)[C@@H]12	-4	69*!	17	.	?
O=C(C(=C1N(Cc2ccc(Cl)nc2)CCN1Cc1ccc(Cl)nc1)[N+](=O)[O-])C(Cl)Cl	10	-8	36*	-1	-1
COc1ccc(-c2nc3ccccc3n2OC(=O)N(C)C)cc1	114*	.	.	0	.
CN1CCN(c2ccc(/C=C3\C(=O)NC(=S)N(c4cccc(Br)c4)C3=O)o2)CC1	.	.	.	12	.
C=C1C(=O)O[C@H]2C[C@@H](C)[C@@H]3C=CC(=O)[C@@]3(C)C[C@H]12	.	-20	74*	.	0
CCOC(=O)N1CCC(NC(=O)CCc2nc(C3=CCN(C)CC3)no2)CC1	.	-5	-2	8	33*
O=C1NC(=O)N(Cc2ccccc2)C(=O)/C1=C\C=C\c1ccco1	-6	-144	60*	42	0
O=C1NC(=O)N(Cc2ccco2)C(=O)/C1=C/C=C/c1ccco1	.	-158	88*	.	-6
Cc1c(N=Nc2c(O)n(-c3ccc(Br)cc3)c(=O)[nH]c2=O)c(=O)n(-c2ccccc2)n1C	-3	-25	3	1	0
CCOc1ccc(N2C(=O)/C(=C/c3ccc(C)o3)C(=O)NC2=S)cc1	.	-165	22	37	-2
O=C(NCC1=C(c2cccc3ccccc23)C[C@@H]2CC[C@H]1N2Cc1ccco1)c1ccc([N+](=O)[O-])cc1	-6	28	1	.	25*
SMILES	miR122 inh	RAD52 anneal inh	CASP6 VEID inh	NSD2 HMT inh	MLL AF4-AF9 inh
Cc1cccc(OP(=O)(Nc2cccnc2)Oc2cccc(C)c2)c1	.	.	.	0	.
CN=C1CN(O)C(c2ccccc2)c2cc(Cl)ccc2N1 (stereo not given)	111*	-6	-3	0	0
CCN(CC)S(=O)(=O)c1ccc(C)c(NCC(=O)Nc2ccc(C#N)c(Cl)c2)c1	119*	.	.	1	.
Cc1ccc(C(=O)N[C@@H](C)CN2C3=NC[C@@H](Cc4ccccc4)N3C[C@H]2Cc2ccc(O)cc2)cc1Br	.	31	0	.	27*
COc1ccc(C#Cc2ccc([C@@H]3[C@H](CO)N4CCCCN(C(=O)Cc5cccnc5)C[C@@H]34)cc2)cc1	-4[16.7 µM]	-1	0	.	0
O=C(Cc1ccccc1)N1CCCCN2[C@H](CO)[C@@H](c3ccc(C#Cc4ccccc4)cc3)[C@H]2C1	6[16.7 µM]	-17	54*	.	-1
O=c1[nH]c(=O)n(Cc2ccco2)c(O)c1C=NC1CCN(Cc2ccccc2)CC1	-2	-11	-3	4	48*
COC(=O)[C@H]1[C@H](CO)[C@H]2Cn3c(ccc(-c4ccccc4F)c3=O)[C@@H]1N2Cc1ccccc1	-7[16.7 µM]	1	1	.	-6
c1ccc2c(c1)Sc1ccccc1N2CC1CN2CCC1CC2 (stereo not given)	0	34	1	.	27*
C[C@]12CC[C@H](O)C[C@H]1CC[C@@H]1[C@@H]2CC[C@]2(C)[C@@H](C3=CC(=O)OC3)CC[C@]12O	123*	-1	.	.	-4
COc1ccc(N2C(=O)/C(=C/c3ccc(C)o3)C(=O)NC2=S)cc1	-7	-103	40*	37	-3
CC(=O)N1CC(=O)Nc2ccc(Cl)cc2C1c1ccccc1 (stereo not given)	-8	-15	-2	-5	1
C[C@H]1CN([C@@H](C)CO)C(=O)CCCn2cc(nn2)CO[C@@H]1CN(C)C(=O)Oc1ccc2ccccc2c1	-3[16.7 µM]	-11	-2	.	1
O=C(Cc1ccccn1)N1CC2(C1)[C@H](c1ccccc1)[C@H](CO)N2Cc1ccccn1	.	-106	0	.	3
COC(=O)[C@H]1N[C@H]2c3ccc(C4=CCCC4)c(=O)n3C[C@H]2[C@@H]1CO	.	-68	-2	.	-5
O=C1CNC[C@@H]2[C@H](c3ccc(Br)cc3)[C@@H](CO)N12	.	8	2	.	-4
Cc1ccc(/C=C2\C(=O)NC(=O)N(Cc3ccccc3Cl)C2=O)o1	.	-51	51*	4	-10
COc1ccc(/C=C2\C(=O)NC(=S)N(C)C2=O)cc1C	.	-45	46*	.	1
C[n+]1c2ccccc2nc2ccc(NCCO)cc21	.	-38	83*	101*	6
O=C(O)[C@H]1[C@H](CO)[C@H]2Cn3c(ccc(-c4ccc(F)cc4)c3=O)[C@@H]1N2CC1CCCC1	.	-4	0	.	-3
Cc1ccc(N2C(=O)NC(=O)/C(=C\C=C\c3ccco3)C2=O)cc1C	.	-85	38*	65*	0
O=C1NC(=O)N(c2ccc(Cl)cc2)C(=O)/C1=C\c1ccc(Sc2nc3ccccc3[nH]2)o1	.	-231	69*	43	-1
c1cc(-c2ccc(C3[C@H]4CNC[C@@H]3N4CC3CC3)cc2)ccn1 (stereo not given in full)	.	14	0	.	38*
O=C(COC(=O)Cc1ccccc1)Nc1cc(S(=O)(=O)N2CCOCC2)ccc1N1CCCC1	-4	-36	-3	-2	2
COc1cc2c(c(OC)c1OC)-c1ccc(O)c(=O)cc1C(NC(C)=O)CC2 (stereo not given)	97*	-14	-1	-1	-1
O=C(O)[C@H]1[C@H](CO)[C@H]2Cn3c(ccc(-c4ccccc4)c3=O)[C@@H]1N2C(=O)C1CCCCC1	8[16.7 µM]	-6	-1	.	-1

Compound activity deposited in PubChem BioAssay by Broad Institute.
